Screens deposited in PubChem BioAssay by several laboratories.
Only some compounds are listed: those with a hit (about 27% of all), similar ones and a draw of the others.
CYP2C19 activ: activators of human cytochrome P450 2C19; P33261; activation factor at 5 µM; recombinant CYP2C19, luciferin-H EGE luminescence; stronger effect = higher value; 0 = fully inhibited enzyme, 1 = untreated enzyme; 96,000 tested, under 10 active;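 active = activation factor of at least 2 at 5 µM in the primary screen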;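 note: 0 = wells with 2.5 mM tranylcypromine and 1 = vehicle-only wells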
CYP2C9 inh: human CYP2C9 inhibition. P11712. CYP2C9 Supersomes, luciferin-H conversion, luminescence. inhibition, % at 5 µM. 20% of 96,000 active. AID 777;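 active = blocking of liver enzyme CYP2C9 beyond about 50% at 5 µM, limit read from the data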
Cav32 inh: human Cav3.2 channel inhibition, primary screen; O95180; Cav3.2-expressing cells, Fluo-4 calcium fluorescence FDSS; stronger effect = lower value; B-score at 10 µM; 4% of 100,000 active;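 active = single-dose well whose peak fluorescence ratio is a statistical outlier from its plate by either plate-standardised score or position-corrected B-score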
CYP2C19 inhib: blocks human cytochrome P450 2C19 | CYP2C19 Supersomes, luciferin-H EGE luminescence, 30 min | inhibition, % at 5 µM | 21% of 96,000 active;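 active = CYP2C19 inhibition above a set limit at 5 µM in the primary screen, cut at about 50% in these data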;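 note: plate controls were negative control wells for no effect and 2.5 mM tranylcypromine positive control for full effect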
CYP2C9 act: increases human cytochrome P450 2C9 activity | P11712 | recombinant CYP2C9, luciferin-H conversion, luminescence; stronger effect = higher value; factor 1 = untreated enzyme, 0 = blocked | activation factor at 5 µM | 1.4% of 96,000 active;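 active = activation factor of 2 or more for CYP2C9 at a 5 µM dose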;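 note: 0 = sulfaphenazole-blocked wells and 1 = vehicle-only wells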
* = called active by the depositor.

For CN=C(Nc1ccccc1)SC1CC(=O)N(c2ccc(C(=O)OC)cc2)C1=O (stereo not drawn) the results were CYP2C19 activ 0.6, CYP2C9 inh 68*, Cav32 inh -1.3, CYP2C19 inhib 38 and CYP2C9 act 0.3.
Screening Cc1ccc2oc(=O)n(CCCOc3ccccc3)c2c1 returned CYP2C19 activ 0.1, CYP2C9 inh 46, Cav32 inh -3.4, CYP2C19 inhib 94* and CYP2C9 act 0.5.
`COc1ccc(OC)c(NC(=O)C2CCN(S(=O)(=O)c3cccs3)CC2)c1` gave CYP2C19 activ 1.1, CYP2C9 inh -7, Cav32 inh -0.31, CYP2C19 inhib -10 and CYP2C9 act 1.1.
O=C(c1ccc(Br)o1)N1CCN(c2ccccn2)CC1 was read as CYP2C19 activ 0.1, CYP2C9 inh 77*, Cav32 inh -0.18, CYP2C19 inhib 90* and CYP2C9 act 0.2.
`CCOC(=O)N1CCN(C(=O)c2ccc3c(=O)n(Cc4ccc(Cl)cc4)c(=S)[nH]c3c2)CC1` gave CYP2C19 activ 0.6, CYP2C9 inh 52*, CYP2C19 inhib 41 and CYP2C9 act 0.5.
`CCOC(=O)Nc1ccc([N+](=O)[O-])cc1OC` gave Cav32 inh 0.075.
Screening COc1ccc(OC)c(CCNC(=O)CS(=O)(=O)Cc2nc(-c3ccccc3C)oc2C)c1 returned CYP2C19 activ 0.3, CYP2C9 inh 50, CYP2C19 inhib 66* and CYP2C9 act 0.5.
Screening COc1ccccc1NC(=O)Cn1nc(-c2ccc(Cl)cc2)c2ccccc2c1=O returned CYP2C19 activ 0.6, CYP2C9 inh 70*, Cav32 inh -4.7*, CYP2C19 inhib 41 and CYP2C9 act 0.3.
O=C(CN1C(=O)c2ccccc2C1=O)Nc1ccc2c(c1)OCO2 was read as CYP2C19 activ 0.9, CYP2C9 inh 28, Cav32 inh 0.69, CYP2C19 inhib 5 and CYP2C9 act 0.7.
For C=CCn1cnc2scc(-c3ccc(C)cc3)c2c1=O the results were CYP2C19 activ 0.1, CYP2C9 inh 65*, Cav32 inh -0.53, CYP2C19 inhib 92* and CYP2C9 act 0.3.
For Cc1ccc(C(=O)N(c2c(C)n(C)n(-c3ccccc3)c2=O)C(C)C)cc1 the results were CYP2C19 activ 1, CYP2C9 inh 7, Cav32 inh -0.25, CYP2C19 inhib -4 and CYP2C9 act 0.9.
For COC(=O)CCCCCc1ccc(C(C)=O)s1 the results were CYP2C19 activ 0.5, CYP2C9 inh 23, Cav32 inh -0.42, CYP2C19 inhib 48 and CYP2C9 act 0.8.
`C#CC1CN(Cc2ccccc2)CC(C#C)N1C` (stereo not drawn) gave CYP2C19 activ 0.6, CYP2C9 inh 0, Cav32 inh 1, CYP2C19 inhib 39 and CYP2C9 act 1.
Screening CN(Cc1ccccc1)C(=O)Cn1c(=O)oc2cc(S(=O)(=O)N3CCCC3)ccc21 returned CYP2C19 activ 1, CYP2C9 inh 65*, Cav32 inh -0.03, CYP2C19 inhib -1 and CYP2C9 act 0.3.
`CN(CCOCCOc1ccc2ccccc2c1)Cc1ccccc1` gave CYP2C19 activ 0.6, CYP2C9 inh 11, Cav32 inh -1.2, CYP2C19 inhib 39 and CYP2C9 act 0.9.
CCOC(=O)N1CCN(C(=O)c2ccc(C#CC3(O)CCCCC3)cc2)CC1 was read as CYP2C19 activ 1, CYP2C9 inh 17, Cav32 inh 0.65, CYP2C19 inhib 5 and CYP2C9 act 0.8.
`CCOC(=O)c1cc(CC)sc1NC(=O)c1ccc(N2C(=O)CCC2=O)cc1` gave CYP2C19 activ 1.1, CYP2C9 inh 1, Cav32 inh -1.4, CYP2C19 inhib -8 and CYP2C9 act 1.
For COc1ccc(C(=O)CSc2nnc(C3CCCCC3)n2N)c(OC)c1 the results were CYP2C19 activ 0.8, CYP2C9 inh -20, Cav32 inh 0.095, CYP2C19 inhib 16 and CYP2C9 act 1.2.
Cc1ccc(N2CC(C(=O)NC3=NCCS3)CC2=O)cc1 (stereo not drawn) was read as CYP2C19 activ 0.9, CYP2C9 inh 5, Cav32 inh -0.28, CYP2C19 inhib 10 and CYP2C9 act 0.9.
For Cc1cc(C)cc(N(CC(=O)NCC2CCCO2)C(=O)CCC(=O)Nc2cc(C)on2)c1 (stereo not drawn) the results were CYP2C19 activ 0.9, CYP2C9 inh 26, Cav32 inh 0.17, CYP2C19 inhib 8 and CYP2C9 act 0.7.
Screening Cc1cccc(NC(=O)CSc2nc(N)c(NC(=O)c3cccs3)c(=O)[nH]2)c1 returned Cav32 inh 0.42.
`CCOC(=O)C1=C(N)OC2=C(C(=O)CCC2)C1c1ccc(C)s1` (stereo not drawn) gave CYP2C19 activ 0.5, CYP2C9 inh 16, Cav32 inh -0.16, CYP2C19 inhib 53* and CYP2C9 act 0.8.
For COc1ccc(S(C)(=O)=O)cc1S(C)(=O)=O the results were CYP2C19 activ 1.1, CYP2C9 inh -16, CYP2C19 inhib -9 and CYP2C9 act 1.2.
Cc1nc(C)n(CC(O)COc2ccc3cc(Br)ccc3c2)n1 (stereo not drawn) was read as CYP2C19 activ 0.6, CYP2C9 inh -6, Cav32 inh 0.18, CYP2C19 inhib 36 and CYP2C9 act 1.1.
COC(=O)CSC1=C(C#N)C(c2cccc(OC)c2)CC(=O)N1 (stereo not drawn) was read as CYP2C19 activ 0.3, CYP2C9 inh 75*, Cav32 inh -0.11, CYP2C19 inhib 71* and CYP2C9 act 0.2.
O=C(NCCCN1CCOCC1)C1CCC(=O)N1CCc1ccccc1 (stereo not drawn) was read as CYP2C19 activ 1.1, CYP2C9 inh -3, Cav32 inh -1.2, CYP2C19 inhib -5 and CYP2C9 act 1.
Screening CCn1c(SCC(=O)Nc2cc(C)on2)nc2c(c1=O)SC(C)C2 (stereo not drawn) returned CYP2C19 activ 0.8, CYP2C9 inh 62*, Cav32 inh 1.7, CYP2C19 inhib 16 and CYP2C9 act 0.4.
COc1cccc(C2N(c3cccc(Cl)c3)C(=O)C3CCCN32)c1 (stereo not drawn) was read as CYP2C19 activ 0.3, CYP2C9 inh 88*, Cav32 inh -0.56, CYP2C19 inhib 70* and CYP2C9 act 0.1.
COC(C/C=C\[C@@H](O)COCc1ccccc1)OC was read as Cav32 inh -0.091.
`CC(C)c1ccc(NC(=O)C(c2ccccc2)N2CCC3(CC2)OCCO3)cc1` (stereo not drawn) gave CYP2C19 activ 0.8, CYP2C9 inh 6, Cav32 inh -7.4*, CYP2C19 inhib 23 and CYP2C9 act 0.9.
O=[N+]([O-])c1cccc(Cl)c1NCCNS(=O)(=O)c1ccccc1 was read as CYP2C19 activ 0.4, CYP2C9 inh -105, Cav32 inh -1.7, CYP2C19 inhib 60* and CYP2C9 act 2*.
O=C(O)CC(c1ccc(Cl)cc1)N1C(=O)CCC1=O (stereo not drawn) was read as CYP2C19 activ 1, CYP2C9 inh 9, Cav32 inh 0.49, CYP2C19 inhib -4 and CYP2C9 act 0.9.
O=C(Nc1cccc(-c2nnn(CC(=O)N3CCc4ccccc4C3)n2)c1)C1CCC1 was read as CYP2C19 activ 0.2, CYP2C9 inh 47, Cav32 inh -4.4*, CYP2C19 inhib 84* and CYP2C9 act 0.5.
